Screening data as filed in PubChem.
Shown are actives, neighbours in structure and some others; about 19% of the full set was active somewhere.
IL1B secr inh: inflammasome signaling inhibition, IL-1 beta readout; AID 743279; 360,000 compounds, 4.7% hits; THP-1 LPS/ATP IL-1B secretion, AlphaLISA, 16 h; active compounds read low; activity change, % at 57.5 µM; in the data active means activity change below about -50%; inconclusive means mostly about -30% to -49%; further: on the % scale 0 is the no-effect control and ±100 the full control effect
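THP-1 cells pretreated 1 hr with compounds (up to 57.5 uM final), then stimulated with LPS (250 ng/mL final) plus ATP (1.25 mM final); secreted IL-1B measured by AlphaLISA after 16 hr, decreased signal indicating inhibition.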
S-ASM inh: inhibitors of human secretory acid sphingomyelinase. placental ASM, HMU-PC fluorogenic substrate, 60 min. 340,000 compounds, 0.006% hits. AID 504937. P17405. Potency, µM (top dose mostly 57.5 µM), for inactives: at the highest dose activity change, negative = inhibition, actives largely listed as inhibitors; further: potency means the concentration at half of the fitted maximal effect
Target sequence (P17405 47-631 limits assumed): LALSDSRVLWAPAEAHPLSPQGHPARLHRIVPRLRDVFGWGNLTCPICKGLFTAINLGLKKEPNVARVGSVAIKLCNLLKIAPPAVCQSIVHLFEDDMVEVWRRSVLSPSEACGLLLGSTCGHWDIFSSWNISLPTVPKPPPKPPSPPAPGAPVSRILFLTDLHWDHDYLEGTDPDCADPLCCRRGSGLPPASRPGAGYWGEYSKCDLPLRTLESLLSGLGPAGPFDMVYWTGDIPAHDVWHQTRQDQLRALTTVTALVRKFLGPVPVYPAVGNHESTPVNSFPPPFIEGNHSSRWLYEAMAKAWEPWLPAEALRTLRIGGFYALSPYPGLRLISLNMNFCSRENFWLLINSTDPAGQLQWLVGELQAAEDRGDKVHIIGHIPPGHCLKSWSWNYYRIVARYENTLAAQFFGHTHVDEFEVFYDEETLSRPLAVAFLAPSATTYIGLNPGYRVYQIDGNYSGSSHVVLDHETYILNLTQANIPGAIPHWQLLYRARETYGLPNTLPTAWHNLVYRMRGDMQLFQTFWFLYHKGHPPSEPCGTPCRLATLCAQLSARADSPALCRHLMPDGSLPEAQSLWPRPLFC
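qHTS format. ASM enzyme prepared from human placenta hydrolyses the fluorogenic substrate HMU-PC0 (9 uM final) over 60 min at 37 °C after a 10 min compound preincubation.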
HepG2 tox: HepG2 cytotoxicity, counter-screen for TGF-b inhibitors; HepG2 CAGA-GFP viability, ATP luminescence, 18 h; Potency, µM (series often up to 46.1 µM), without a hit: top-dose activity change, negative = cytotoxicity, actives largely listed as cytotoxic; 410,000 compounds, 0.76% hits; AID 588856; further: potency means the concentration at half of the fitted maximal effect
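HepG2 CAGA-GFP cells (1000/well, DMEM with 1% FBS) received compound, then TGF-beta at 500 pg/mL final, and were incubated 18 hours at 37 degrees C. Viability was read by CellTiter-Glo luminescence. Media-only wells were set as complete cell-killing and DMSO as no toxicity.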
DT40 TDP1 no CPT: qHTS for Inhibitors of human tyrosyl-DNA phosphodiesterase 1 (TDP1): qHTS in cells in absence of CPT; DT40 Tdp1-/- hTDP1 cells, no CPT, ATP luminescence, 48 h; Potency, µM (highest dose often 46.2 µM), inactives show at the top dose activity change, negative = growth inhibition, usual class: inhibitors; 420,000 compounds, 15% hits; further: potency means the concentration at half of the fitted maximal effect; on the % scale 0 is the no-effect control and ±100 the full control effect; nearly all actives have a fitted effect of over 55% in size
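Compound effects on proliferation are scored in DT40 Tdp1-/-;hTDP1 cells in the absence of CPT. ATP levels (CellTiter-Glo luminescence) are recorded after a ≥48 hr, 37 °C incubation.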
TGFb inhibitor: inhibitors of TGF-b signaling; HepG2 CAGA-GFP TGF-b/SMAD3 reporter, GFP fluorescence, 18 h; TGF-beta stimulated, 500 pg/mL final; Potency, µM (titrated, usually from 46.1 µM), without a hit: at the top dose activity, negative = inhibition, actives largely listed as inhibitors; AID 588855; 410,000 compounds, 1.2% hits; further: potency means the concentration at half of the fitted maximal effect; on the % scale 0 is the no-effect control and ±100 the full control effect; nearly all actives have a fitted effect of over 65% in size
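First, reporter cells (HEPG2 CAGA-GFP) rested 2 h at 37 degrees C. Next, compounds were pinned in and TGF-beta added to 500 pg/mL final. After 18 h, GFP was imaged per cell and summed per well.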
TDP1 cell CPT: growth inhibition of DT40 Tdp1-/-;hTDP1 cells with camptothecin (screen for TDP1 inhibitors). chicken DT40 Tdp1-/-;hTDP1 cells + 20 nM CPT, ATP luminescence, 48 h. Potency, µM (top dose mostly 46.2 µM), without a hit: at the top dose activity change, negative = growth inhibition, hits mostly inhibitors. 420,000 compounds, 12% hits. AID 686979; further: potency means the concentration at half of the fitted maximal effect; on the % scale 0 is the no-effect control and ±100 the full control effect; nearly all actives have a fitted effect of over 55% in size
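Chicken DT40 Tdp1-/- cells complemented with human TDP1, 400 cells/well, exposed to compounds plus 20 nM camptothecin for at least 48 h at 37 C; viability read as ATP content by CellTiter-Glo luminescence.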
* hit, by the source's call; i = inactive; ? = inconclusive; . = not tested or not shown. Unless noted, the call rests on the fitted dose curve; in most records, active means well fitted curve in the direction sought with a large enough effect; inconclusive means small, poorly fitted or top-dose-only effect, or another doubt; inactive means no such curve, though single readings can be large; an effect the other way counts as inactive or inconclusive.

SMILES	IL1B secr inh	S-ASM inh	HepG2 tox	DT40 TDP1 no CPT	TGFb inhibitor	TDP1 cell CPT
Cc1nn(-c2ccccc2)c(N)c1C1(O)C(=O)N(C(C)C)c2ccccc21 (stereo unspecified)	1.2	4.5%	-0.4%	8.2µM*	10.5%	6.51µM*
O=C(CCC1CCN(C(=O)c2cc(C(F)(F)F)ccc2Cl)CC1)NC1CC1	13.1	2.0%	9.3%	-20.2%	15.5%	-0.9%
CC(=O)N1CC(C)Sc2ccc(S(=O)(=O)NCCc3cccc(C)c3)cc21 (stereo unspecified)	2.7	-0.4%	-9.4%	14.6µM*	?	?
O=C(C[n+]1c2ccccc2cc2ccccc21)c1ccc(F)cc1	.	.	-28.3%	10µM*	-2.2%	?
CCn1c(=O)c2sccc2n2c(CCCC(=O)Nc3ccc(OC)c(OC)c3)nnc12	.	.	2.9%	?	-1.2%	2.3%
C=C(C)COc1ccc(-c2nc(N)ncc2Oc2ccc(OC)cc2)c(O)c1	0.0	?	11.2µM*	29.1µM*	?	?
O=C(C1CCCN(S(=O)(=O)Cc2ccccc2)C1)N1CCC(Cc2ccccc2)CC1 (stereo unspecified)	-27.9	-1.0%	-11.5%	10.3µM*	5.5%	16.4µM*
CCC(C)Sc1nc2c(c(=O)[nH]1)C(c1cccs1)C1=C(CCCC1=O)N2 (stereo unspecified)	-10.3	1.4%	-51.0%	20.6µM*	?	?
CC(C)Sc1nc(N2CCOCC2)c2c(c1C#N)CC(C)(C)N(C)C2	10.1	9.7%	1.9%	16.4µM*	?	18.4µM*
Cc1nc2ccccc2c(=O)n1/N=C/c1ccc(O)c(O)c1O	8.5	-4.9%	-12.8%	?	?	?
CCC1Oc2ccc(C)cc2N(CC(=O)N2CCN(c3ccccc3OC)CC2)C1=O (stereo unspecified)	.	.	-35.5%	16.4µM*	?	?
CCC1C/C(=C\c2cc(OC)c(OC)cc2OC)C(=O)/C(=C/c2cc(OC)c(OC)cc2OC)C1 (stereo unspecified)	-70.3*	?	8.91µM*	13µM*	?	?
C=CCn1c(NCc2ccccc2OC)nc2ccccc21	-13.2	5.1%	-6.9%	?	1.8%	-26.4%
O=C(O)CCC(=O)OCCCc1cc2ccccc2c(=O)o1	35.7	-5.7%	-5.4%	-5.7%	-2.5%	-14.1%
O=[N+]([O-])c1ccc2nc(NCCCO)nc(-c3ccccc3)c2c1	-20.7	4.1%	-38.4%	23.1µM*	?	9.2µM*
CCc1cccc(C)c1NC(=O)C1CCCN1C(=O)NCc1ccccc1 (stereo unspecified)	-9.2	4.8%	-28.9%	-0.1%	-5.5%	-3.6%
Nc1cccc(C(=O)Nc2ccc3nc(-c4cccnc4)[nH]c3c2)c1	-15.2	1.7%	-9.4%	-8.3%	0.9%	-21.4%
Cc1ccc(C(=O)c2oc3ccccc3c2NC(=O)COc2ccc(Cl)c(C)c2)cc1	.	.	16.8%	-1.8%	3.9%	6.6%
Oc1ccc(N2CCN(c3ncnc4sc(-c5ccccc5)cc34)CC2)cc1	-69.8*	?	-17.7%	23.1µM*	-17.3%	?
CCOc1ccc(S(=O)(=O)Nc2cccc(C(=O)NCC(c3ccc(OC)cc3)N3CCOCC3)c2)cc1 (stereo unspecified)	0.0	-1.5%	-22.3%	-29.6%	-2.1%	-27.5%
CCN(CC(=O)Nc1ccc2c(c1)OCCO2)C(=O)/C=C/c1cccc(OC)c1OC	-3.2	-0.8%	-2.3%	-0.9%	23.2%	-5.4%
Cc1ccc(C(=O)Nn2cnnc2)cc1	13.3	1.4%	9.0%	-3.9%	1.6%	6.8%
Cc1cc(C)cc(NC(=O)CSc2nc3ccncc3[nH]2)c1	26.8	-3.2%	-24.5%	16.4µM*	-16.9%	6.51µM*
CCc1ccc(-c2cc(C(F)(F)F)n3nc(C(=O)Nc4c(C)nn(Cc5ccccc5C)c4C)cc3n2)s1	19.1	365.4%	-4.5%	16.4µM*	2.4%	18.4µM*
COC(=O)/C=C\C(C#N)(C#N)N=Cc1ccc(OC)cc1	0.0	5.8%	-7.0%	0.651µM*	-4.9%	1.3µM*
SMILES	IL1B secr inh	S-ASM inh	HepG2 tox	DT40 TDP1 no CPT	TGFb inhibitor	TDP1 cell CPT
CCCCc1ccc(NC(=O)Nc2cc(C)nn2C)cc1	34.8	-1.2%	0.5%	-19.9%	1.5%	2.1%
COC(=O)c1c(C)[nH]c(C(=O)C(C)OC(=O)c2cnc(C)cn2)c1C (stereo unspecified)	35.9	-2.7%	-10.1%	2.8%	-4.0%	-18.5%
COc1ccc(C(C#N)N2CCC(c3ccccc3)=N2)cc1 (stereo unspecified)	-89.9*	3.0%	8.4%	?	0.0%	?
COc1cc(NCCCn2cnc3c(OC)ncnc32)cc(OC)c1OC	-15.8	.	-9.8%	-9.2%	7.1%	-13.9%
O=C(Nc1cccc(-c2ccc(N3CCCCC3)nn2)c1)c1ccc(Br)o1	20.8	-3.8%	-44.4%	11.6µM*	-8.3%	20.6µM*
CCCCCCCCC(=O)NNC(=O)c1c(O)c2ccccc2n(CCC)c1=O	-16.0	-2.2%	5.0%	?	17.4%	23.1µM*
CC(=O)Nc1ccc(S(=O)(=O)N2CCCC(C(=O)N3CCN(c4ccccc4)CC3)C2)cc1 (stereo unspecified)	0.0	3.3%	7.0%	20.6µM*	?	23.1µM*
COc1ccc(Cl)cc1NC(=O)Cn1c(C)csc1=O	0.0	1.0%	5.5%	3.4%	-7.0%	-13.2%
CCc1ccc(NC(=O)Cn2c(=O)n(-c3ccccc3C)c(=O)c3c2c2cc(OC)ccc2n3C)cc1	.	.	-14.8%	-27.0%	?	?
Cc1ccccc1NC(=O)C(=O)NCCCN1CCOCC1	2.3	1.5%	-0.9%	-5.0%	1.7%	20.0%
CCn1c(N2CCN(C(=S)NCC(C)C)CC2)nc2ccccc21	-53.8*	1.1%	4.3%	-21.9%	-0.6%	?
COc1cc(CN2CCCC(CO)(Cc3cccc(Cl)c3)C2)cc(OC)c1O (stereo unspecified)	-17.1	2.3%	2.9%	?	4.3%	?
CCOc1ccc2nc(N3C(=O)CNC3=S)sc2c1	-96.8*	1.1%	-1.3%	6.51µM*	?	16.4µM*
COc1cccc(-c2ccc3c(N)c(C(=O)Nc4cc(C(F)(F)F)ccc4OC)sc3n2)c1	.	.	1.1%	-12.4%	-11.9%	-16.6%
C(=C\c1cccc2ccccc12)/c1nnc(-c2cccs2)o1	0.0	i	-30.8%	?	?	29.1µM*
